Experimental data: PubChem BioAssay AID1159580 (chemical genetic matrix, 2015)
Hit rate of the full screen: of about 5,500 compounds, about 2,000 (36%) were called active. Not shown: some 18% with an inconclusive outcome. No stated cut-off is given here; in the data, active means normalized growth mostly below about 0.91 (no sharp cut-off); inconclusive means no clear call, values can overlap the other calls; inactive means mostly above about 0.92. The list shows a part of the results.

Assay: chemical genetic growth profiling, strain panel (AID 1159580);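 further: tested at 20 µM; growth read once vehicle control cultures reached saturation at 30 °C; 1 = growth at the plate median or of vehicle wells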
Details: growth OD

Measured: normalized growth

CC(=O)[O][Hg][c]1ccccc1
active: S. cerevisiae deletion strains, locus YJR066W, strain TOR1, stronger effect = lower value 0.00688 | S. cerevisiae deletion strains, locus YJR075W, strain HOC1, stronger effect = lower value 0.0645 | S. cerevisiae deletion strains, locus YKL009W, strain mrt4, stronger effect = lower value 0.0761 | S. cerevisiae deletion strains, locus YKL068W, stronger effect = lower value 0.0552 | S. cerevisiae deletion strains, locus YKL085W, strain MDH1 (second series), stronger effect = lower value 0.0536 | S. cerevisiae deletion strains, locus YKL085W, strain MDH1, stronger effect = lower value 0.0536 | S. cerevisiae deletion strains, locus YKL160W, strain elf1, stronger effect = lower value 0.0629 | S. cerevisiae deletion strains, locus YKL190W, strain CNB1, stronger effect = lower value 0.0488 | S. cerevisiae deletion strains, locus YKR001C, strain vps1, stronger effect = lower value 0.0636 | S. cerevisiae deletion strains, locus YKR026C, strain gcn3, stronger effect = lower value 0.0658 | S. cerevisiae deletion strains, locus YKR091W, strain srl3, stronger effect = lower value 0.0596 | S. cerevisiae deletion strains, locus YLL001W, strain dnm1, stronger effect = lower value 0.0611 | S. cerevisiae deletion strains, locus YLL026W, stronger effect = lower value 0.0582 | S. cerevisiae deletion strains, locus YLL041C, strain sdh2, stronger effect = lower value 0.0595 | S. cerevisiae deletion strains, locus YLR027C, strain aat2, stronger effect = lower value 0.0573 | S. cerevisiae deletion strains, locus YLR039C, strain RIC1, stronger effect = lower value 0.0904 | S. cerevisiae deletion strains, locus YLR058C, strain SHM2, stronger effect = lower value 0.0508 | S. cerevisiae deletion strains, locus YLR102C, strain apc9, stronger effect = lower value 0.0618 | S. cerevisiae deletion strains, locus YLR113W, strain HOG1, stronger effect = lower value 0.158 | S. cerevisiae deletion strains, locus YLR221C, strain rsa3, stronger effect = lower value 0.0629 | S. cerevisiae deletion strains, locus YLR258W, strain gsy2, stronger effect = lower value 0.0604 | S. cerevisiae deletion strains, locus YLR262C, strain YPT6 (second series), stronger effect = lower value 0.0742 | S. cerevisiae deletion strains, locus YLR262C, strain YPT6, stronger effect = lower value 0.103 | S. cerevisiae deletion strains, locus YLR268W, strain sec22, stronger effect = lower value 0.0681 | S. cerevisiae deletion strains, locus YLR320W, strain mms22, stronger effect = lower value 0.0826 | S. cerevisiae deletion strains, locus YLR330W, strain CHS5, stronger effect = lower value 0.0544 | S. cerevisiae deletion strains, locus YLR342W, strain FKS1 (second series), stronger effect = lower value 0.0755 | S. cerevisiae deletion strains, locus YLR342W, strain FKS1, stronger effect = lower value 0.0633 | S. cerevisiae deletion strains, locus YLR357W, strain rsc2, stronger effect = lower value 0.127 | S. cerevisiae deletion strains, locus YLR370C, strain arc18, stronger effect = lower value 0.0626 | S. cerevisiae deletion strains, locus YLR371W, strain rom2, stronger effect = lower value 0.0637 | S. cerevisiae deletion strains, locus YLR384C, strain iki3, stronger effect = lower value 0.0624 | S. cerevisiae deletion strains, locus YLR418C, strain cdc73, stronger effect = lower value 0.0951 | S. cerevisiae deletion strains, locus YML016C, strain PPZ1, stronger effect = lower value 0.0524 | S. cerevisiae deletion strains, locus YML032C, strain rad52, stronger effect = lower value 0.0836 | S. cerevisiae deletion strains, locus YML120C, strain ndi1, stronger effect = lower value 0.0619 | S. cerevisiae deletion strains, locus YML124C, strain tub3, stronger effect = lower value 0.0593 | S. cerevisiae deletion strains, locus YMR058W, strain fet3, stronger effect = lower value 0.0602 | S. cerevisiae deletion strains, locus YMR078C, strain ctf18, stronger effect = lower value 0.0736 | S. cerevisiae deletion strains, locus YMR125W, strain sto1, stronger effect = lower value 0.0779 | S. cerevisiae deletion strains, locus YMR129W, stronger effect = lower value 0.0611 | S. cerevisiae deletion strains, locus YMR205C, strain PFK2, stronger effect = lower value 0.0858 | S. cerevisiae deletion strains, locus YMR223W, strain ubp8, stronger effect = lower value 0.0679 | S. cerevisiae deletion strains, locus YMR231W, strain pep5, stronger effect = lower value 0.0683 | S. cerevisiae deletion strains, locus YMR263W, strain SAP30, stronger effect = lower value 0.0622 | S. cerevisiae deletion strains, locus YMR307W, strain GAS1, stronger effect = lower value 0.119 | S. cerevisiae deletion strains, locus YNL067W, strain RPL9B, stronger effect = lower value 0.0529 | S. cerevisiae deletion strains, locus YNL071W, strain lat1, stronger effect = lower value 0.0614 | S. cerevisiae deletion strains, locus YNL128W, strain TEP1, stronger effect = lower value 0.0633 | S. cerevisiae deletion strains, locus YNL153C, strain GIM3, stronger effect = lower value 0.0495 | S. cerevisiae deletion strains, locus YNL183C, strain NPR1, stronger effect = lower value -0.000716 | S. cerevisiae deletion strains, locus YNL209W, strain ssb2, stronger effect = lower value 0.0586 | S. cerevisiae deletion strains, locus YNL233W, strain BNI4, stronger effect = lower value 0.0544 | S. cerevisiae deletion strains, locus YNL248C, strain rpa49, stronger effect = lower value 0.0785 | S. cerevisiae deletion strains, locus YNL250W, strain rad50, stronger effect = lower value 0.0635 | S. cerevisiae deletion strains, locus YNL271C, strain bni1, stronger effect = lower value 0.0615 | S. cerevisiae deletion strains, locus YNL298W, strain CLA4, stronger effect = lower value 0.0614 | S. cerevisiae deletion strains, locus YNL307C, strain MCK1, stronger effect = lower value 0.0689 | S. cerevisiae deletion strains, locus YNL322C, strain KRE1 (second series), stronger effect = lower value 0.0671 | S. cerevisiae deletion strains, locus YNL322C, strain KRE1, stronger effect = lower value 0.0528 | S. cerevisiae deletion strains, locus YNR049C, strain mso1, stronger effect = lower value 0.0595 | S. cerevisiae deletion strains, locus YNR052C, strain pop2, stronger effect = lower value 0.0629 | S. cerevisiae deletion strains, locus YOL006C, strain TOP1, stronger effect = lower value 0.102 | S. cerevisiae deletion strains, locus YOL147C, strain pex11, stronger effect = lower value 0.058 | S. cerevisiae deletion strains, locus YOR001W, strain rrp6, stronger effect = lower value 0.0684 | S. cerevisiae deletion strains, locus YOR061W, strain CKA2, stronger effect = lower value 0.0465 | S. cerevisiae deletion strains, locus YOR069W, strain VPS5, stronger effect = lower value 0.0482 | S. cerevisiae deletion strains, locus YOR070C, strain gyp1, stronger effect = lower value 0.0606 | S. cerevisiae deletion strains, locus YOR080W, strain dia2, stronger effect = lower value 0.0661 | S. cerevisiae deletion strains, locus YOR083W, strain WHI5, stronger effect = lower value 0.0628 | S. cerevisiae deletion strains, locus YOR106W, strain vam3, stronger effect = lower value 0.0631 | S. cerevisiae deletion strains, locus YOR136W, strain idh2, stronger effect = lower value 0.0713 | S. cerevisiae deletion strains, locus YOR144C, strain elg1, stronger effect = lower value 0.0581 | S. cerevisiae deletion strains, locus YOR184W, strain ser1, stronger effect = lower value 0.073 | S. cerevisiae deletion strains, locus YOR231W, strain MKK1, stronger effect = lower value 0.132 | S. cerevisiae deletion strains, locus YOR265W, strain rbl2, stronger effect = lower value 0.0563 | S. cerevisiae deletion strains, locus YOR270C, strain vph1, stronger effect = lower value 0.0933 | S. cerevisiae deletion strains, locus YOR290C, strain snf2, stronger effect = lower value 0.0699 | S. cerevisiae deletion strains, locus YOR316C, strain cot1, stronger effect = lower value 0.0597 | S. cerevisiae deletion strains, locus YPL051W, strain arl3, stronger effect = lower value 0.063 | S. cerevisiae deletion strains, locus YPL055C, strain LGE1, stronger effect = lower value 0.076 | S. cerevisiae deletion strains, locus YPL078C, strain atp4, stronger effect = lower value 0.0655 | S. cerevisiae deletion strains, locus YPL106C, strain sse1, stronger effect = lower value 0.1 | S. cerevisiae deletion strains, locus YPL240C, strain hsp82, stronger effect = lower value 0.0559 | S. cerevisiae deletion strains, locus YPL241C, strain CIN2, stronger effect = lower value 0.0515 | S. cerevisiae deletion strains, locus YPL256C, strain CLN2, stronger effect = lower value 0.132 | S. cerevisiae deletion strains, locus YPR119W, strain clb2, stronger effect = lower value 0.0616 | S. cerevisiae deletion strains, locus YPR141C, strain kar3, stronger effect = lower value 0.0673 | S. cerevisiae deletion strains, locus YPR163C, strain tif3, stronger effect = lower value 0.0707 | S. cerevisiae deletion strains, locus YPR167C, strain met16, stronger effect = lower value 0.0616 | S. cerevisiae deletion strains, strain wtn01, stronger effect = lower value 0.0633 | S. cerevisiae strains, strain wild type, stronger effect = lower value 0.0493
